Source: PubChem BioAssay
An excerpt weighted towards active compounds, which were near 5.4% of everything screened.
PHOSPHO1 inh: PHOSPHO1 (human) inhibition; actives 1.1% (n = 290,000); recombinant PHOSPHO1, absorbance phosphatase assay; inhibition, % at 13.3 µM; in the data active = inhibition above about 60%
Target sequence (Q8TCT1 whole entry, looked up): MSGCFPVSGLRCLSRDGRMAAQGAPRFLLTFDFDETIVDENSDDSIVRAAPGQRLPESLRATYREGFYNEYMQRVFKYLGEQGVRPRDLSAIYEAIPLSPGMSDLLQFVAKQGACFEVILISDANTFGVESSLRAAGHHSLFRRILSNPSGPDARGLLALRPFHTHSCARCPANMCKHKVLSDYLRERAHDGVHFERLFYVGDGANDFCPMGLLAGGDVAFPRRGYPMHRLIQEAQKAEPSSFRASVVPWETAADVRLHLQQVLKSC
APOBEC3G inh: inhibitors of human APOBEC3G DNA deaminase; actives 0.28% (n = 330,000); recombinant A3G, ssDNA deamination FAM/TAMRA fluorescence; inhibition, % at 20 µM;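 active = inhibition of at least 40% at 20 µM, with no more than 30% in the related APOBEC3A deaminase screen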
rCAG binder: r(CAG) repeat RNA binding; TO-PRO-1 dye displacement fluorescence; inhibition, % at 3 µM; actives 1.3% (n = 370,000); AID 651821;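 active = inhibition above the plate cutoff, the mean of all test compounds on that plate plus 3 SD, cut at about 35% in these data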;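 note: higher means more dye released from RNA so lower well fluorescence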
A3A deaminase: human APOBEC3A DNA deaminase inhibition. actives 0.41% (n = 330,000). recombinant A3A, FAM/TAMRA ssDNA deamination fluorescence. inhibition, % at 20 µM;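 active = at least 40% inhibition at 20 µM here, with at most 30% in a related deaminase screen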
Target sequence (P31941 whole entry, looked up): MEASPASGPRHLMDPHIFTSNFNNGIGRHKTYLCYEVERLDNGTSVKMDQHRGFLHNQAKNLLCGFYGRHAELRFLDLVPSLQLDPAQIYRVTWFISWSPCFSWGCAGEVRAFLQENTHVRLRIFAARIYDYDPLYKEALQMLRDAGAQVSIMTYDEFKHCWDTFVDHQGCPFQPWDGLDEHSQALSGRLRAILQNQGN
aDG glyco up: alpha-DG glycosylation activation | activation, % at 10 µM | Pro5-aDG cells, alpha-DG glycosylation AlphaScreen (IIH6); 0% Pro5, 100% B10-LARGE cell signal | actives 0.22% (n = 360,000) | AID 624168;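 active = activation of at least 8% versus controls, or a plate z-score of at least 8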;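 note: Pro5 are CHO cells carrying HIG-tagged alpha-DG that lacks glycosylation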
ALR inh: inhibitors of human sulfhydryl oxidase ALR; purified ALR, DTT oxidation, H2O2 HRP-luminol luminescence; actives 3.8% (n = 290,000); inhibition, % (concentration not given with the values);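 active = mean replicate inhibition above about 79%, with every replicate also reaching it, limit read from the data; inconclusive = only one of the two criteria met; inactive = mean below limit and not every replicate reaching it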
Hits are given with their value; - = inactive; ? = inconclusive; . = no result shown.

SMILES	PHOSPHO1 inh	APOBEC3G inh	rCAG binder	A3A deaminase	aDG glyco up	ALR inh
O=S(=O)(NCC1CCCO1)c1ccc(-c2ccc(S(=O)(=O)NCC3CCCO3)cc2)cc1 (configuration not stated)	-	-	-	-	7.4	-
CC(C(=O)NCC1CCCCC1)N(C)CC(=O)Nc1ccc(N2CCOCC2)cc1 (configuration not stated)	-	-	-	-	-	92
N#Cc1c(Cl)nc2c(c1C#N)CCCC2	-	-	-	-	-	97
Cc1nc2sc(C(=O)NC3CC3)c(N)c2c(C)c1Cl	.	.	-	.	.	.
COc1cccc(-c2nc(CS(=O)CC(=O)NC(C)CCc3ccccc3)c(C)o2)c1 (configuration not stated)	-	-	-	-	-	98.2
Cc1oc2c(O)c(O)ccc2c(=O)c1-c1ccccc1	-	-	-	-	-	99
CCCOc1ccc(C(=O)C(CN2CCCC2)c2ccccc2)cc1 (configuration not stated)	-	.	-	.	-	96
COc1cc(CNc2ccc3[nH]c(=O)[nH]c3c2)cc(Br)c1OCc1ccc(F)cc1	-	-	-	-	-	-
Cc1cccc(C)c1-n1nnnc1C1(C)CN(S(C)(=O)=O)CC(=O)N1Cc1ccc(F)cc1 (configuration not stated)	.	.	-	.	.	.
COCC1CCN(C(=O)c2cc(COc3cccc4cnccc34)on2)CC1	-	-	-	-	-	-
CCOc1ccccc1NC(=O)CN1C(=O)CSC(C)C1=O (configuration not stated)	65	-	-	-	-	.
Cc1c(N)cccc1N	.	-	-	-	-	86
CCCCN(CCCNC(=O)C1CCN(S(=O)(=O)CC)CC1)c1ccccc1	-	-	-	-	-	99
O=C(CCCC1=NS(=O)(=O)c2ccccc2N1)N1CCN(c2ccc(Cl)cc2)CC1	-	-	-	-	-	96
COc1ccc(N/C=C(/C(C)=O)c2ccccc2)cc1	-	-	-	-	-	84.0
CCC1C(=O)N=C(SCC(=O)Nc2ccc(Br)cn2)NC1=O (configuration not stated)	-	-	-	-	-	99
CCOC(=O)Cc1csc(NC(=O)CSc2nccn2C)n1	-	-	-	-	-	99.1
COC(=O)c1cccc(NC(=O)CSc2nc(=O)cc(N)n2-c2ccccc2)c1	-	-	-	-	-	98.4
Cc1ccc(-c2nc(CS(=O)CC(=O)NCc3ccc(Cl)cc3)c(C)o2)cc1 (configuration not stated)	-	-	-	-	-	-
OC(C1=CC(=Cc2ccncc2)c2ccccc21)c1ccncc1 (configuration not stated)	.	.	-	.	-	.
COc1ccc(-n2c(SCC(=O)Nc3ccccc3-c3ccccc3)nnc2-c2ccco2)cc1	.	.	-	.	.	.
c1ccc(Cn2c(SCC3CCCCC3)nnc2-c2cccnc2)cc1	.	.	-	.	.	.
CC(COc1ccc(C(F)(F)F)cc1)CN1CCC(C(O)(c2ccccc2)c2ccccc2)CC1 (configuration not stated)	.	.	-	.	.	.
CCCCOCCCNC(=O)C[C@H]1C(=O)N(CCCOC)C2=CCCCC[C@]21C(=O)OC	.	.	-	.	.	.
O=c1[nH]c2ccc(S(=O)(=O)Nc3ccccc3O)cc2[nH]1	-	-	-	-	-	92.7
SMILES	PHOSPHO1 inh	APOBEC3G inh	rCAG binder	A3A deaminase	aDG glyco up	ALR inh
O=C(Cc1c[nH]c2ccccc12)Nc1ccc(Nc2ccncc2)cc1	.	.	-	.	.	.
Cc1cc(Cl)c(OCCCN(C)C)c(Br)c1	63	-	-	-	-	.
CC(C)Oc1cccc(C(=O)N/N=C/c2coc3ccccc3c2=O)c1	-	-	-	-	-	98
Nc1ccccc1C(O)(Cc1ccccc1)c1ccccc1 (configuration not stated)	-	-	-	-	-	98.6
O=C1OCCC1Sc1nnc(-c2ccccc2)o1 (configuration not stated)	-	-	-	-	-	-
O=C(CSc1nc2ccccc2n1CC(=O)N1CCCCC1)N1CCCCC1	-	-	-	-	-	-
Cc1ccc(Cn2ncc(Cl)c(Cl)c2=O)cc1	-	-	-	-	-	-
CC(=O)Oc1ccc(N2C(=O)C3C4C=CC(CO)(O4)C3C2=O)cc1 (configuration not stated)	-	-	-	-	-	-
CCN(CC)c1ccc2c(C)cc(=O)oc2c1	.	-	-	-	-	99.0
COC(=O)C1=C(C)N(Cc2ccccc2)C(=NCc2cc(OC)c(OC)c(OC)c2)N[C@H]1c1cccc(F)c1	-	-	.	-	-	-
COC(=O)C1CN(Cc2cn(Cc3ccc(C)cc3)nn2)CCS(=O)(=O)N1Cc1ccc(Cl)cc1 (configuration not stated)	.	.	-	.	.	.
COc1cc(O)ccc1C(=O)CCc1ccc(O)cc1	-	-	-	-	-	99
Brc1ccc(C=Nc2ccc3c(c2)OCCOCCOCCO3)s1	-	-	-	-	-	89
CC1(C)CC(=O)C2=C(C1)Nc1ccccc1NC2c1ccccc1F (configuration not stated)	-	-	-	-	-	98
O=C(CN1C(=O)/C(=C\c2ccco2)SC1=S)Nc1ccc(O)cc1C(=O)O	-	-	88	-	-	-
COc1ccccc1C(=O)Nc1ccc2c(c1)nc1n2CCSC1	-	-	-	-	-	99
NNC(=O)CNC(c1ccccc1)c1cc(Br)ccc1N (configuration not stated)	-	-	-	-	-	-
CC1(C)CC(=O)C2=C(C1)Nc1ccccc1NC2c1ccc([N+](=O)[O-])cc1 (configuration not stated)	.	-	-	-	-	98
O=C(NNc1c2ccccc2nc2ccccc12)c1cccc(O)c1	-	-	-	-	-	98.8
O=C(O)c1cccc(S(=O)(=O)N(Cc2ccccc2)c2ccccc2Cl)c1	.	.	-	.	-	-
COc1ccc(C2C(C(=O)Nc3ccc(Cl)cc3)CCC(=O)N2c2ccc(OC)cc2)cc1 (configuration not stated)	.	.	-	.	.	.
COc1ccc2c(c1)c1ncn(CCc3ccccc3)c(=O)c1n2C	-	-	-	-	-	91
O=S(=O)(c1ccc(Cl)s1)N1CCC(Cc2ccccc2)CC1	-	-	-	-	-	97
O=C(NCCN1CCN(c2ccccc2)CC1)c1cccc(Cl)c1	-	-	-	-	-	98
Oc1ccc(/C=N/n2cc(-c3ccccc3)[nH]c2=S)cc1	-	-	-	-	-	98.8
CC1=C(C(=O)OC(C)C)C(c2ccc(Cl)cc2)n2c(s/c(=C\c3ccc(OCC(=O)O)cc3)c2=O)=N1 (configuration not stated)	-	.	-	.	-	-
COc1ccc(NC(=S)Nc2ncccc2C)c(OC)c1	-	-	-	-	-	99
